About 79,000 compounds went through this panel and 15% of them were active in at least one assay; those are over-represented in the sample as a whole. Activity calls are given as the source filed them. Rule as the data show it: active = growth inhibition above about 70%; inactive = the rest.
How the values were obtained:
[1] = NCI Yeast Anticancer Drug Screen. Data for the mec2-1 strain (AID 157); settings: S. cerevisiae mec2-1 strain, stronger effect = higher value
Outline: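 Strain: mec2-1 (DNA repair/cell cycle alteration). Compound exposure, then growth measured; inhibition expressed relative to vehicle.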

[2] = NCI Yeast Anticancer Drug Screen. Data for the rad14 strain (AID 159);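 also: 0% = growth of vehicle-treated control cultures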; settings: S. cerevisiae rad14 strain growth inhibition, stronger effect = higher value
Outline: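 Vehicle-treated cultures served as the baseline for growth inhibition of a DNA repair-mutant yeast strain exposed to each compound.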

[3] = NCI Yeast Anticancer Drug Screen. Data for the sgs1 mgt1 strain (AID 161);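 also: 0% = growth of cultures given vehicle only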; settings: S. cerevisiae sgs1 mgt1 strain, stronger effect = higher value
Outline: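 Read-out: growth inhibition vs vehicle controls. Cells: mutant yeast strain deficient in DNA damage repair.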

[4] = NCI Yeast Anticancer Drug Screen. Data for the CLN2oe strain (AID 163);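 also: 0% = growth of vehicle-only control cultures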; settings: S. cerevisiae CLN2oe strain, stronger effect = higher value
Outline: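 Growth of a genetically modified yeast strain is measured after compound exposure and compared with cultures given vehicle alone.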

[5] = NCI Yeast Anticancer Drug Screen. Data for the cln2 rad14 strain (AID 165);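 also: 0% = growth equal to vehicle treated cultures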; settings: S. cerevisiae cln2 rad14 strain, stronger effect = higher value
Outline: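 Compounds are applied to the cln2 rad14 yeast strain, and growth is then compared with that of vehicle-treated cultures to give inhibition.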

[6] = NCI Yeast Anticancer Drug Screen. Data for the bub3 strain (AID 167); settings: S. cerevisiae bub3 mutant strain, stronger effect = higher value
Outline: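 Inhibition values come from growth of compound-treated mutant yeast normalised to vehicle-treated controls.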

[7] = NCI Yeast Anticancer Drug Screen. Data for the wt2 strain (AID 169);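 also: 0% = growth of vehicle-treated yeast cultures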; settings: S. cerevisiae wt2 strain growth inhibition, stronger effect = higher value
Outline: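 This strain belongs to a panel of yeast strains with defined genetic alterations in DNA damage repair or cell cycle control. Compounds are applied, and growth inhibition is measured against vehicle-treated cultures.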

[8] = NCI Yeast Anticancer Drug Screen. Data for the mlh1 strain (AID 171);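 also: 0% = growth of vehicle-treated control cultures of the same strain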; settings: S. cerevisiae mlh1 strain growth inhibition, stronger effect = higher value
Outline: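 Growth of the mutant yeast strain after compound exposure, expressed as inhibition relative to vehicle-only controls.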

[9] = NCI Yeast Anticancer Drug Screen. Data for the sgs1 strain (AID 173);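 also: 0% = growth of vehicle-only control cultures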; settings: S. cerevisiae sgs1 mutant, stronger effect = higher value
Outline: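 Growth of a yeast strain bearing a defined genetic alteration is measured after compound treatment. Inhibition is expressed relative to vehicle-only controls.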

[10] = NCI Yeast Anticancer Drug Screen. Data for the mlh1 rad18 strain (AID 175); settings: S. cerevisiae mlh1 rad18 strain growth inhibition, stronger effect = higher value
Outline: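 Read-out is yeast growth inhibition, calculated against vehicle-only controls. The compound was applied to a strain engineered with DNA damage repair alterations.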

[11] = NCI Yeast Anticancer Drug Screen. Data for the rad18 strain (AID 177); settings: S. cerevisiae rad18 mutant growth inhibition, stronger effect = higher value
Outline: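 Growth of the mutant yeast strain after compound exposure, normalised to vehicle-only cultures.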

[12] = NCI Yeast Anticancer Drug Screen. Data for the rad52 strain (AID 147);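 also: 0% = growth of vehicle-treated control cultures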; settings: S. cerevisiae rad52 mutant growth inhibition, stronger effect = higher value
Outline: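 Compounds are applied to a genetically defined yeast strain lacking normal DNA damage repair, and inhibition of growth is expressed relative to cultures given vehicle only.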

[13] = NCI Yeast Anticancer Drug Screen. Data for the wt1 strain (AID 149);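 also: 0% = growth of vehicle-treated wt1 cultures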; settings: S. cerevisiae wt1 strain (SPY 50644) growth inhibition, stronger effect = higher value
Outline: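 Vehicle-normalised growth inhibition; strain wt1; compound exposure.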

[14] = NCI Yeast Anticancer Drug Screen. Data for the rad50EPP+ strain (AID 151);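 also: 0% = growth of vehicle-treated control cultures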; settings: S. cerevisiae rad50 mutant strain, stronger effect = higher value
Outline: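 Compounds were applied to the rad50EPP+ yeast strain, which bears a defined DNA repair alteration, and growth inhibition was determined relative to vehicle-treated cultures.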

[15] = NCI Yeast Anticancer Drug Screen. Data for the mgt1 strain (AID 153); settings: S. cerevisiae mgt1 mutant growth inhibition, stronger effect = higher value
Outline: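 Strain: mgt1 yeast, one of a set carrying defined DNA damage repair or cell cycle control alterations. Compound-treated growth compared with vehicle.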

[16] = NCI Yeast Anticancer Drug Screen. Data for the rad50 strain (AID 155);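 also: 0% = growth of vehicle-only cultures of the same strain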; settings: S. cerevisiae rad50 strain growth inhibition, stronger effect = higher value
Outline: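 A DNA repair-deficient yeast mutant serves as the test organism; compound-induced growth inhibition is calculated against vehicle-treated cells.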

[17] = at 5.0 µM (retest, dose inferred, filed as 0.5)
[18] = at 50.0 µM (retest, dose inferred, filed as 5.0)

Measured: growth inhibition

CCCCCCCCCCNC(=O)OCC
active: [1]; at 50.0 µM 93.5% | [1]; at 100.0 µM 100% | [2]; at 100.0 µM 99% | [3]; at 50.0 µM 83.7% | [4]; at 100.0 µM 99% | [5]; at 50.0 µM 98.3% | [6]; at 50.0 µM 95.3% | [6]; at 100.0 µM 99% | [7]; at 100.0 µM 99% | [8]; at 100.0 µM 99% | [9]; at 100.0 µM 99% | [10]; at 50.0 µM 95% | [11]; at 100.0 µM 99%
inactive: [1]; [17] -7% | [1]; at 11.0 µM -6% | [1]; at 33.0 µM 7% | [1]; [18] 28% | [2]; at 1.2 µM -4% | [2]; at 3.7 µM -4% | [2]; at 11.0 µM -3% | [2]; at 33.0 µM 8% | [3]; [17] -2% | [3]; [18] 56% | [4]; at 1.2 µM 0% | [4]; at 3.7 µM 0% | [4]; at 11.0 µM 4% | [4]; at 33.0 µM 12% | [5]; [17] -55% | [5]; [18] 15% | [6]; at 1.2 µM 2% | [6]; at 3.7 µM -18% | [6]; [17] -21% | [6]; at 11.0 µM 9% | [6]; at 33.0 µM 8% | [6]; [18] 4% | [7]; at 1.2 µM -3% | [7]; at 3.7 µM -3% | [7]; at 11.0 µM 1% | [7]; at 33.0 µM 38% | [8]; at 1.2 µM -3% | [8]; at 3.7 µM 2% | [8]; at 11.0 µM 1% | [8]; at 33.0 µM 20% | [9]; at 1.2 µM -1% | [9]; at 3.7 µM -1% | [9]; at 11.0 µM 7% | [9]; at 33.0 µM 59% | [10]; [17] -15% | [10]; [18] 68% | [11]; at 1.2 µM 0% | [11]; at 3.7 µM 1% | [11]; at 11.0 µM 18% | [11]; at 33.0 µM 11%

CCS(=O)(=O)c1ccc(/C=C/C=N/NC(=S)NCC(C)C)cc1
inactive: [12]; at 1.2 µM 5% | [12]; at 3.7 µM 3% | [12]; at 11.0 µM -1% | [12]; at 33.0 µM 3% | [12]; at 100.0 µM 1% | [13]; at 1.2 µM 0% | [13]; at 3.7 µM -3% | [13]; at 11.0 µM 5% | [13]; at 33.0 µM -4% | [13]; at 100.0 µM 4% | [14]; at 1.2 µM 3% | [14]; at 3.7 µM 5% | [14]; at 11.0 µM 5% | [14]; at 33.0 µM 6% | [14]; at 100.0 µM -9% | [15]; at 1.2 µM -2% | [15]; at 3.7 µM 2% | [15]; at 11.0 µM -2% | [15]; at 33.0 µM 5% | [15]; at 100.0 µM 44% | [16]; at 1.2 µM 6% | [16]; at 3.7 µM 3% | [16]; [17] 5% | [16]; at 11.0 µM -4% | [16]; at 33.0 µM 10% | [16]; [18] -7% | [16]; at 50.0 µM 0.25% | [16]; at 100.0 µM 5% | [1]; at 1.2 µM 0% | [1]; at 3.7 µM 1% | [1]; [17] -25% | [1]; at 11.0 µM 2% | [1]; at 33.0 µM 3% | [1]; [18] -24% | [1]; at 50.0 µM 4.2% | [1]; at 100.0 µM 4% | [2]; at 1.2 µM 4% | [2]; at 3.7 µM 3% | [2]; at 11.0 µM 0% | [2]; at 33.0 µM 5% | [2]; at 100.0 µM 3% | [3]; [17] 6% | [3]; [18] 62% | [4]; at 1.2 µM 2% | [4]; at 3.7 µM -2% | [4]; at 11.0 µM -3% | [4]; at 33.0 µM 1% | [4]; at 100.0 µM -7% | [5]; [17] -7% | [5]; [18] 9% | [5]; at 50.0 µM -67.3% | [6]; at 1.2 µM 3% | [6]; at 3.7 µM 4% | [6]; [17] -12% | [6]; at 11.0 µM 0% | [6]; at 33.0 µM 4% | [6]; [18] 50% | [6]; at 50.0 µM 39.1% | [6]; at 100.0 µM 8% | [7]; at 1.2 µM -8% | [7]; at 3.7 µM -5% | [7]; at 11.0 µM -17% | [7]; at 33.0 µM -5% | [7]; at 100.0 µM 55% | [8]; at 1.2 µM 4% | [8]; at 3.7 µM 0% | [8]; at 11.0 µM -3% | [8]; at 33.0 µM 13% | [8]; at 100.0 µM 41% | [9]; at 1.2 µM -4% | [9]; at 3.7 µM 1% | [9]; at 11.0 µM -24% | [9]; at 33.0 µM 1% | [9]; at 100.0 µM 48% | [10]; [17] 8% | [10]; [18] 43% | [10]; at 50.0 µM 4% | [11]; at 1.2 µM 6% | [11]; at 3.7 µM 2% | [11]; at 11.0 µM -1% | [11]; at 33.0 µM 5% | [11]; at 100.0 µM 9%
active: [3]; at 50.0 µM 77%

Source: PubChem BioAssay (NCI)
